Measured values published in PubChem BioAssay.
Active and inactive are the calls of the source.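 How the source made its calls, unless noted: active means aptamer binding inhibition above 30%, about 3 SD of noise from non-fluorescent compounds; inactive means inhibition at or below 30%.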

Legend:
[1] = RPL19A-GFP modulators, yeast TOR pathway, confirmation, cell-based, S. cerevisiae, flow cytometry, cherry picks, mother/daughter gates (AID 2270;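 active means GFP response below 50% of the DMSO control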); conditions: S. cerevisiae RPL19A-GFP strain, 3 h, at 10 µM, stronger effect = lower value, 100 = same GFP as DMSO wells
[2] = LAP4-GFP expression modulators in yeast, confirmation, cell-based, cherry picks, flow cytometry, mother/daughter gates (AID 2271;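 active means GFP response above 150% of the DMSO control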;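 further: ratio of sample to DMSO plate mean so 100% equals DMSO level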); conditions: S. cerevisiae LAP4-GFP strain, 3 h, at 10 µM, stronger effect = higher value, 100 means same as DMSO control
[3] = modulators of MEP2-GFP levels in yeast, confirmation, S. cerevisiae, flow cytometry GFP, cherry picks (AID 2272;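 active means GFP response above 150% of the DMSO control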;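 further: ratio of well signal to plate DMSO mean so 100% equals DMSO level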); conditions: S. cerevisiae MEP2-GFP strain, 3 h, at 10 µM, stronger effect = higher value
[4] = AGP1-GFP expression modulators, hit retest, confirmation, cell-based, flow cytometry, S. cerevisiae, cherry picks (AID 2273;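 active means GFP response above 150% of the DMSO level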;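 further: median GFP channel fluorescence over the whole cell population gate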); conditions: S. cerevisiae AGP1-GFP strain, 3 h, at 10 µM
[5] = modulators of CIT2-GFP expression in yeast, confirmation, S. cerevisiae, GFP fusion, cherry picks, mother/daughter gates (AID 2274;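 active means GFP response above 150% of the DMSO level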); conditions: S. cerevisiae CIT2-GFP strain, flow cytometry, 3 h, at 10 µM, stronger effect = higher value
[6] = inhibitors of CD8+ T cell-vesicle binding, pilot screen, LFA-1/ICAM-1 modulator project, MLPCN validation set, flow cytometry (AID 2523;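 active means response below a set limit, under 55% cells CD8-positive and vesicle-bound, and CD8 cells' 90th-percentile brightness under 279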;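 on vesicle binding response: mean PE anti-B7-1 fluorescence of CD8+ cells relative to row control; 100% = QL9-loaded vesicles with DMSO vehicle in the same plate row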); conditions: 2C mouse CD8+ T cells, at 7 µM, stronger effect = lower value; double positive events: measured here: CD8+/vesicle+ event percentage
[7] = target: Integrin beta-1 (Homo sapiens) + Integrin alpha-4 (Homo sapiens) (UniProt P13612+P05556); experiment: inhibition of HUTS-21 binding to VLA-4, pilot screen, VLA-4 allosteric modulator project, U937 cells, HUTS-21 mAb, flow cytometry, validation set (AID 2674;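 active means inhibition above 50%, about 3 SD of the validation set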;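 further: antibody binding induced by the VLA-4 ligand LDV present at three times its Kd; 0% = LDV ligand with antibody and no compound and 100% = antibody without LDV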); conditions: HUTS-21 LIBS mAb binding, at 6.7 µM, stronger effect = higher value, binding induced by LDV ligand
Sequence of Integrin beta-1 (Homo sapiens) + Integrin alpha-4 (Homo sapiens) (P05556 whole entry, looked up): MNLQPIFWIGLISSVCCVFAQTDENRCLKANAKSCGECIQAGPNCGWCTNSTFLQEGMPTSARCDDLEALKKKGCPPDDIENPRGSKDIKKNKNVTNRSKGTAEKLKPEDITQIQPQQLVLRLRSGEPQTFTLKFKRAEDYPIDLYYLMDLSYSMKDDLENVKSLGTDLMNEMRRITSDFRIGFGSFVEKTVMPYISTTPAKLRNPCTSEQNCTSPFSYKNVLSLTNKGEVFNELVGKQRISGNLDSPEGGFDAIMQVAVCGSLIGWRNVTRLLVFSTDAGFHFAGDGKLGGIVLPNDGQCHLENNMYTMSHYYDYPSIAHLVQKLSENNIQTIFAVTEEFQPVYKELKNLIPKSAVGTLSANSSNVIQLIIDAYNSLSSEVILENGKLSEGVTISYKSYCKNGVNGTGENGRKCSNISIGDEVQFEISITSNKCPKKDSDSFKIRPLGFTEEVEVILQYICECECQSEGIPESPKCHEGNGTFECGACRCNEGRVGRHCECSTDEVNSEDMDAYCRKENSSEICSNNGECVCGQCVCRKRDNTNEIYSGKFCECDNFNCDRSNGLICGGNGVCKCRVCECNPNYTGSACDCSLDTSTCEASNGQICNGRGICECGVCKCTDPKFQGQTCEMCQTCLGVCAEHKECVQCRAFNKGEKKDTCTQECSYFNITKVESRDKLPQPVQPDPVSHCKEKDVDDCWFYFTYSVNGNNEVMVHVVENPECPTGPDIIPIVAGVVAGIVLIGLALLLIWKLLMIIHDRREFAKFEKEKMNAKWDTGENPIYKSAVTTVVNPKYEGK
Sequence of Integrin beta-1 (Homo sapiens) + Integrin alpha-4 (Homo sapiens) (P13612 whole entry, looked up): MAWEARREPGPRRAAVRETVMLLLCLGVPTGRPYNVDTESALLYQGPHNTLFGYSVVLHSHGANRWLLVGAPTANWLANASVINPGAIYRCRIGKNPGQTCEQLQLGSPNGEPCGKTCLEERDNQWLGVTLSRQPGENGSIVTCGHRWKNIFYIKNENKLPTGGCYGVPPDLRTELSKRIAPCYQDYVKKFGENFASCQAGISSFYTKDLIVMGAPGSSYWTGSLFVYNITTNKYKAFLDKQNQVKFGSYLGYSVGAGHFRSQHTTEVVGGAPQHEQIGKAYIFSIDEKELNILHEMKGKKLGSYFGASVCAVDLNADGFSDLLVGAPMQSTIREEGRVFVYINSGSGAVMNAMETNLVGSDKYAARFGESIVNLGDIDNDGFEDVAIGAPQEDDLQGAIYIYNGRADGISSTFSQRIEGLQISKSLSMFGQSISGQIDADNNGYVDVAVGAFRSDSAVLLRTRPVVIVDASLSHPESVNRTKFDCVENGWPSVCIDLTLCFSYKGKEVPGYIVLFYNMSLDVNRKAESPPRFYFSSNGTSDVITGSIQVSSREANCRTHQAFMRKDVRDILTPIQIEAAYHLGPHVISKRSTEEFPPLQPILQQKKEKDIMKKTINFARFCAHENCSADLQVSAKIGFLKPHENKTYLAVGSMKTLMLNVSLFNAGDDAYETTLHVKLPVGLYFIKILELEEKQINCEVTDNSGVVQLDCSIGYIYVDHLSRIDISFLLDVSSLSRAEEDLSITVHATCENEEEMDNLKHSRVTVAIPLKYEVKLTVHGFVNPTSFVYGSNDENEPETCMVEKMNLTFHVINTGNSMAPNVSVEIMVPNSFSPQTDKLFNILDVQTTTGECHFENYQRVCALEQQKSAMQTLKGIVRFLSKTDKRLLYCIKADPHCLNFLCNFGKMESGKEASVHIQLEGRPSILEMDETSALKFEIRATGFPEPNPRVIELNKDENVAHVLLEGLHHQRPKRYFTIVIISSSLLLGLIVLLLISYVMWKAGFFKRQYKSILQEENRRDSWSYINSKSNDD

[8] = superoxide lowering in aged yeast cells, pilot screen, validation compound set (AID 2706;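 active means superoxide response below 65% of plate, a cut near 3 SD across the whole screen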;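 further: yeast exposed to compound for one week at 30 degrees C before staining; 100% = mean of all compound wells on the same plate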); conditions: S. cerevisiae aging, superoxide DHE fluorescence; at 10 µM, stronger effect = lower value
[9] = target: Beta-adrenergic receptor kinase 1 (Homo sapiens) (UniProt P25098); experiment: GRK2 binders displacing RNA aptamer, biochemical, validation, human GRK2, bead flow cytometry (AID 488806); conditions: bead-bound GRK2, FAM-aptamer displacement, at 10 µM, stronger effect = higher value
Sequence of Beta-adrenergic receptor kinase 1 (Homo sapiens) (P25098 whole entry, looked up): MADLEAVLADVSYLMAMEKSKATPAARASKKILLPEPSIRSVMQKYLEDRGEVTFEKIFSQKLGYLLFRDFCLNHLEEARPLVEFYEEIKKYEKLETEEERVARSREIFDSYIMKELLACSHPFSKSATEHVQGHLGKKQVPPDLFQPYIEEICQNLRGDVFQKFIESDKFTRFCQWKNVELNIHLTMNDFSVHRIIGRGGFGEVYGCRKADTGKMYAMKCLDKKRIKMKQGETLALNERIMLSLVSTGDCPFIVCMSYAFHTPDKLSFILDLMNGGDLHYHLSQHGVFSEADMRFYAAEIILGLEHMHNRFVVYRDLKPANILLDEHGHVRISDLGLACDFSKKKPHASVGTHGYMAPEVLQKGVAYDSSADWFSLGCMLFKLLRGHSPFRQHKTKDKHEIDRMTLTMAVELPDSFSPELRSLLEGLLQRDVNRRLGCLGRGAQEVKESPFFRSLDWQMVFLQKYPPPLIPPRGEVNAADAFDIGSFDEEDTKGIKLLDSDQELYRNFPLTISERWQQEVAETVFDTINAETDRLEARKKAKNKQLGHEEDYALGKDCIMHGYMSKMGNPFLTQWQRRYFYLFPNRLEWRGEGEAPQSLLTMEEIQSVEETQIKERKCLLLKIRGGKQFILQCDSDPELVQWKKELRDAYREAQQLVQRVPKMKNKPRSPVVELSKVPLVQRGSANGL

[10] = target: Beta-2 adrenergic receptor (Homo sapiens) (UniProt P07550); experiment: beta2AR agonists driving receptor internalization, pilot screen, cell-based, FAP fluorogen, flow cytometry, validation set (AID 504459;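 active means percent response above 42, roughly 3 SD of non-fluorescent test compounds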;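 further: agonist-driven loss of surface beta2AR via internalization measured by FAP dye flow cytometry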); conditions: Am2.2-beta2AR cells, FAP surface receptor flow cytometry; at 10 µM; stronger effect = higher value
Sequence of Beta-2 adrenergic receptor (Homo sapiens) (P07550 whole entry, looked up): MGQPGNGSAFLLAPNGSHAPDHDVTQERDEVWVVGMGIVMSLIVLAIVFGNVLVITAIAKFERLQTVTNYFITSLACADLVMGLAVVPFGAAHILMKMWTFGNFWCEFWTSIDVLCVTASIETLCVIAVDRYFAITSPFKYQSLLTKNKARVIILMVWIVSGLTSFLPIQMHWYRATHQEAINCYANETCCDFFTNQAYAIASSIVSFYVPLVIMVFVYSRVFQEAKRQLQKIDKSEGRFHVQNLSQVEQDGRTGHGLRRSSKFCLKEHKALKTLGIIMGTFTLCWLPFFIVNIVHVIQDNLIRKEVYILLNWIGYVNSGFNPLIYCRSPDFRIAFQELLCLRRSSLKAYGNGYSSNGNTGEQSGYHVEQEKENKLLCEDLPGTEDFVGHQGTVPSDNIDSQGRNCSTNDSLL

[11] = target: AP-2 complex subunit beta (Homo sapiens) (UniProt P63010); experiment: inhibitors of arrestin peptide binding to AP2, pilot screen, biochemical, validation set, GST-AP2 beads, flow cytometry (AID 504541;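 active means inhibition above 54%, about 3 SD of non-fluorescent compounds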;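 further: AP2 carries R879A mutation and is captured from E. coli lysate; bead-bound FITC arrestin peptide fluorescence measuring arrestin peptide binding to AP2; 0% = DMSO wells and 100% = excess unlabeled arrestin peptide control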); conditions: FITC arrestin peptide, at 10 µM, stronger effect = higher value, AP2 beta2 appendage fragment, R879A mutant
Sequence of AP-2 complex subunit beta (Homo sapiens) (P63010 whole entry, looked up, the tested form may be a part, one chain of several): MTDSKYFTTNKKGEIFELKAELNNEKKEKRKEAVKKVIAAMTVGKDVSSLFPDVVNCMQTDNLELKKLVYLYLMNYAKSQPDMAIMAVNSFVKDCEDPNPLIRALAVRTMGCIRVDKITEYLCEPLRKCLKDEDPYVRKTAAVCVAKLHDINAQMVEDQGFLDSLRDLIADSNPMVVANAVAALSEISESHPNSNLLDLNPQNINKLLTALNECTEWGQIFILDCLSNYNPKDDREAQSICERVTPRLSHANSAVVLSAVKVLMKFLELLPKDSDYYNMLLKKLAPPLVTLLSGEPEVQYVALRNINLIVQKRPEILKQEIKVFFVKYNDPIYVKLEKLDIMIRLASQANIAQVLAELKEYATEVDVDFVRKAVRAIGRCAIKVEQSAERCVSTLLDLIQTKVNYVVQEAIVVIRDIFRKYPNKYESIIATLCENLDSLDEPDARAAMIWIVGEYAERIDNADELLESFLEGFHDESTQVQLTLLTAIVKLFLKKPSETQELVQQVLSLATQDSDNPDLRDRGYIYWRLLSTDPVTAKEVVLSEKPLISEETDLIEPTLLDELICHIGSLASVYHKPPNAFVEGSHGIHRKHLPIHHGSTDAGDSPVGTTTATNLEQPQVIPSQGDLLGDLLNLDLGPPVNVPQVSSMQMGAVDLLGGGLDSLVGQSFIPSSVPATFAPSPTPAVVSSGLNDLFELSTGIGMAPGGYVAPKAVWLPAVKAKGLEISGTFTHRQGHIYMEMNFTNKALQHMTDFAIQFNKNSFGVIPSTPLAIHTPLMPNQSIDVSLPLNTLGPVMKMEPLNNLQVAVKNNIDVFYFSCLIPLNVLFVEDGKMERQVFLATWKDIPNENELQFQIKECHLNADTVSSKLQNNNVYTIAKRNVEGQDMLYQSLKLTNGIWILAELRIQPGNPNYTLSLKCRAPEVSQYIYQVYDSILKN

[12] = yeast V-ATPase proton transport modulators, S. cerevisiae, pHLuorin, HTS validation (AID 504600; in the data active means response above about 15%;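 further: plate controls were DMSO for no effect and reference compound for full effect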); conditions: S. cerevisiae pHLuorin cytosolic pH, at 10 µM, stronger effect = higher value
[13] = system: anti-desmoglein-3 scFv antibody binding to human DSG3; experiment: inhibitors of anti-DSG3 scFv binding to DSG3, pilot screen, biochemical, validation compound set, bead-based, flow cytometry (AID 588368;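 active means binding below the plate cutoff, the plate median minus 3 SD, with a reading above zero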;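 further: signal is the median channel fluorescence of bead-bound GFP antibody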); conditions: Protein G beads, DSG3-Fc, scFv-GFP binding, at 10 µM, stronger effect = lower value
[14] = inhibitors of fungal efflux pumps CDR1, CDR2, MDR1, pilot screen, validation compound set, multiplex, phenotypic (AID 588506;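 active means efflux inhibition above 0.42, the validation set average plus 4 SD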;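 further: Nile Red retained in cells so higher fluorescence means more efflux inhibition; 0 = negative control wells and 1 = enniatin B 25 µM full block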); conditions: S. cerevisiae pump-expressing triplex, Nile Red efflux flow cytometry; at 10 µM; stronger effect = higher value; the pumps come from Candida albicans
[15] = target: ATP-binding cassette sub-family B member 6 (Homo sapiens) (UniProt Q9NP58); experiment: ABCB6 transporter inhibitors, pilot screen, K562-ABCB6 cells, flow cytometry, validation set (AID 588550;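 active means inhibition above the screen-wide mean plus 3 SD, about 51%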;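 further: 0% = DMSO wells and 100% = benzethonium chloride 70 µM positive control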); conditions: K562-ABCB6 porphyrin accumulation, 1 h, at 10 µM, stronger effect = higher value
Sequence of ATP-binding cassette sub-family B member 6 (Homo sapiens) (Q9NP58 whole entry, looked up): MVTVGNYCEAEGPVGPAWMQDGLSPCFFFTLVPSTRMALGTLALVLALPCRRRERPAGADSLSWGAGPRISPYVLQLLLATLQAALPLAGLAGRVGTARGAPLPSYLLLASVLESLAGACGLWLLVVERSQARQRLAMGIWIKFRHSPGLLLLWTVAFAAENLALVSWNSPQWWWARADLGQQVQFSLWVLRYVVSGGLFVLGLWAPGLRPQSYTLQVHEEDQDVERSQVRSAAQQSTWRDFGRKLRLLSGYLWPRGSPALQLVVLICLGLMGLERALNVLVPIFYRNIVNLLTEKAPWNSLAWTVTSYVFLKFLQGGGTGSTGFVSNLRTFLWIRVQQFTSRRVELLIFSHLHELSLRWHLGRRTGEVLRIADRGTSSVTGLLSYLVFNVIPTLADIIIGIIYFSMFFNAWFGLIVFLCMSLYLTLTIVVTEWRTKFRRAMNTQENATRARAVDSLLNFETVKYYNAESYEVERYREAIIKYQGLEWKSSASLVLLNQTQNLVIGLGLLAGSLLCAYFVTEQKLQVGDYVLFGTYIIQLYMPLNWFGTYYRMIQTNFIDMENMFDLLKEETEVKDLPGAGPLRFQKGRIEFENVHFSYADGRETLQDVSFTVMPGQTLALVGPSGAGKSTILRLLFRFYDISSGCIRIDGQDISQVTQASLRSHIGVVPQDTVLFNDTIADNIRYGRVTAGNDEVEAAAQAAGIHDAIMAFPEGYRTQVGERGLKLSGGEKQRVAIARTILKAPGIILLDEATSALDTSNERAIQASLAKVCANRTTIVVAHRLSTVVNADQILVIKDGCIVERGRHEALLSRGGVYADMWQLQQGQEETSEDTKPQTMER

[16] = promoters of myeloid differentiation in arrested cells, primary screen, cell-based, GFP/MAC1 double positive, flow cytometry, validation set (AID 588685;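 active means differentiation response of at least 50%, scaled between solvent and reference control, from cells with both markers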;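 further: compound exposure lasts four days before antibody staining and flow analysis; 0% = DMSO wells and 100% = 5 µM fulvestrant positive control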); conditions: ER-HoxA9 marrow cells, stronger effect = higher value, normalized: vehicle 0, fulvestrant 100
[17] = measured here: daughter cell gate

Row | Structure (SMILES) | GFP response vs DMSO [1] | GFP response relative to DMSO [2] | GFP response vs DMSO [3] | GFP response, % of DMSO [4] | GFP response, % of DMSO [5] | double positive events [6] | vesicle binding response [6] | inhibition [7] | superoxide response (% of plate) [8] | aptamer binding inhibition [9] | response [10] | inhibition [11] | response [12] | binding (% of control) [13] | efflux inhibition (fraction of control) [14] | inhibition [15] | differentiation response [16] | GFP response, % of DMSO [5, 17] | GFP response, % of DMSO ([5]; measured here: mother cell gate)
1 | Cc1nc2ccc(Br)cn2c1NC(C)(C)C | 98.4% (inactive) | 96.2% (inactive) | 100% (inactive) | 97.6% (inactive) | 102% (inactive) |  |  |  |  |  |  |  |  |  |  |  |  |  | 
2 | CCS(=O)(=O)Nc1cc(OC)c(OC)cc1Cc1nccc2cc(OC)c(OC)cc12 |  |  |  |  |  | 57.8% | 90.7% (inactive) | -9.63% (inactive) | 93.2% (inactive) | -1% (inactive) | -40% (inactive) | -7.26% (inactive) | 4.6% (inactive) | 106% (inactive) | 0.08 (inactive) | 0% (inactive) | -5.97% (inactive) |  | 
3 | C=C(C)c1nc2cc(OC)c(OC)cc2c(=O)o1 |  |  |  |  |  | 66.2% | 181% (inactive) | -9.06% (inactive) | 96.8% (inactive) | 0% (inactive) | -1.85% (inactive) | 0.91% (inactive) | 2.81% (inactive) | 105% (inactive) | -0.46 (inactive) | 11% (inactive) | 9.01% (inactive) |  | 
4 | O=C(O)CSC1CC(=O)N(c2ccc(Cl)cc2)C1=O (stereo not given) | 93.1% (inactive) | 102% (inactive) | 108% (inactive) | 97.3% (inactive) | 104% (inactive) |  |  |  |  |  |  |  |  |  |  |  |  | 90.5% | 
5 | COc1ccc(C)cc1S(=O)(=O)Nc1ccc(F)cc1 |  |  |  |  |  | 64.5% | 172% (inactive) | 5.61% (inactive) | 98.8% (inactive) | 1% (inactive) | 0.44% (inactive) | 2.42% (inactive) | -2.48% (inactive) | 102% (inactive) | 0.06 (inactive) | 17% (inactive) | -3.11% (inactive) |  | 
6 | Cc1oc2c(C)c3oc(=O)c4c(c3cc2c1C)CCCC4 |  |  |  |  |  | 54.6% | 32.8% (active) | -22.2% (inactive) | 114% (inactive) | 3% (inactive) | -4.45% (inactive) | -2.86% (inactive) | 0.57% (inactive) | 89.1% (inactive) | -0.2 (inactive) | 2% (inactive) | 2.2% (inactive) |  | 
7 | C#CCN(C)CCCOc1ccc(Cl)cc1Cl |  |  |  |  |  | 56.3% | 64.3% (inactive) | -7.12% (inactive) | 96.4% (inactive) | 0% (inactive) | -6.11% (inactive) | -2.33% (inactive) | 1.85% (inactive) | 96.3% (inactive) | 0.3 (inactive) | 12% (inactive) | -1.64% (inactive) |  | 
8 | Cc1cccc(N2C(=O)C3C(c4ccccc4)OC4(C(=O)c5ccccc5C4=O)C3C2=O)c1 (stereo not given) |  |  |  |  |  | 56.8% | 143% (inactive) | -5.89% (inactive) | 110% (inactive) | 3% (inactive) | 1.5% (inactive) | 6.34% (inactive) | -0.37% (inactive) | 104% (inactive) | 0.33 (inactive) | 5% (inactive) | -12% (inactive) |  | 
9 | COc1ccc(/C=C2\CCn3c2nc2cc(C(=O)O)ccc2c3=O)cc1OC |  |  |  |  |  | 60.5% | 178% (inactive) | 5.61% (inactive) | 108% (inactive) | 1% (inactive) | 7.98% (inactive) | -3.78% (inactive) | 0.13% (inactive) | 102% (inactive) | 0 (inactive) | 2% (inactive) | -8.96% (inactive) |  | 
10 | CCC(=O)OCCNc1cc(Sc2nc3ccccc3s2)c2nonc2c1[N+](=O)[O-] | 90.5% (inactive) | 254% (active) | 97.8% (inactive) | 124% (inactive) | 80.8% (inactive) |  |  |  |  |  |  |  |  |  |  |  |  |  | 
11 | C[C@H](NC(=O)Nc1ccccc1F)C(=O)O |  |  |  |  |  | 66% | 272% (inactive) | -12.7% (inactive) | 106% (inactive) | 6% (inactive) | -5.56% (inactive) | -4.89% (inactive) | -9.72% (inactive) | 101% (inactive) | -0.24 (inactive) | 7% (inactive) | -10.4% (inactive) |  | 
12 | CC(C)(C)C(=O)NC(=S)NNC(=O)c1sc2ccccc2c1Cl | 116% (inactive) | 242% (active) | 122% (inactive) | 137% (inactive) | 106% (inactive) |  |  |  |  |  |  |  |  |  |  |  |  | 90.5% | 91.5%
13 | O=C(c1ccc([N+](=O)[O-])cc1)N1CCSC1c1ccccc1Cl (stereo not given) |  |  |  |  |  | 77.4% | 441% (inactive) | -9.98% (inactive) | 91% (inactive) | 4% (inactive) | -12.5% (inactive) | -8.18% (inactive) | -2.22% (inactive) | 101% (inactive) | -0.1 (inactive) | 5% (inactive) | 0.8% (inactive) |  | 
14 | COc1ccccc1-c1c(C(F)(F)F)oc2cc(OC(=O)c3ccc([N+](=O)[O-])cc3)ccc2c1=O |  |  |  |  |  | 61.5% | 160% (inactive) | -1.97% (inactive) | 49.2% (active) | 2% (inactive) | -19.4% (inactive) | -4.55% (inactive) | 1.11% (inactive) | 99.3% (inactive) | 0.04 (inactive) | 1% (inactive) | -5.97% (inactive) |  | 
15 | COc1cc([C@@H]2c3cc4c(cc3[C@H](O)[C@H]3COC(=O)[C@H]23)OCO4)cc(OC)c1OC |  |  |  |  |  | 63.2% | 180% (inactive) | 38.9% (inactive) | 99.1% (inactive) | 7% (inactive) | 22.7% (inactive) | -1.6% (inactive) | 21% (active) | 102% (inactive) | -0.13 (inactive) | 7% (inactive) | -0.06% (inactive) |  | 
